Assay [1] in a line: qHTS assay to identify small molecule antagonists of the thyroid receptor (TR) signaling pathway - cell viability counter screen (AID 743064). Also: nearly all actives have a fitted effect of over 50% in size. Also: potency is read from the fitted curve at half-maximal effect. In short, it runs like this: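 Viability of T3-stimulated (1 nM final) GH3.TRE-Luc cells is measured by CellTiter-Fluor fluorescence after 23.5 h compound exposure at 37 °C plus 30 min reagent incubation.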
Assay [2] can be described thus: qHTS assay to identify small molecule antagonists of the thyroid receptor (TR) signaling pathway (AID 743065). Also: nearly all actives have a fitted effect of over 55% in size. Also: potency is read from the fitted curve at half-maximal effect. Summed up:
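GH3.TRE-Luc rat pituitary cells carrying two TR response elements driving luciferase were plated for 4 h, given compound plus 1 nM T3 (final), and incubated 23.5 h at 37 C. ONE-Glo luminescence measured reporter inhibition; CellTiter-Fluor fluorescence tracked cytotoxicity.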
Background: Quantitative high-throughput screening tests each substance at several concentrations.

Assay [3] relates to thyroid hormone receptor (rat, GH3 cells). The assay can be described thus: qHTS assay to identify small molecule agonists of the thyroid receptor (TR) signaling pathway (AID 743066; calls by dose curve).
Assay [4] in a line: qHTS assay to identify small molecule antagonists of the estrogen receptor alpha (ER-alpha) signaling pathway - cell viability counter screen (AID 743074; calls by dose curve; also: nearly all actives have a fitted effect of over 45% in size).
A short description of assay [5]: qHTS assay to identify small molecule antagonists of the estrogen receptor alpha (ER-alpha) signaling pathway using the BG1 cell line - cell viability counter screen (AID 743081).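 Also: compound given together with 17beta-estradiol as the ER stimulus; nearly all actives have a fitted effect of over 45% in size.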 Also: potency is read from the fitted curve at half-maximal effect.
The next assay concerns the target Aromatase (Homo sapiens) (UniProt P11511). Kind of assay: qHTS assay to identify aromatase inhibitors (AID 743083). Also: series mostly up to about 70 µM; nearly all actives have a fitted effect of over 55% in size.
A short description of assay [6]: qHTS assay to identify aromatase inhibitors - cell viability counter screen (AID 743084).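 Also: cells stimulated with testosterone during compound exposure; nearly all actives have a fitted effect of over 55% in size.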
In assay [7] the target is Aryl hydrocarbon receptor (Homo sapiens) (UniProt P35869). Kind of assay: qHTS assay to identify small molecule that activate the aryl hydrocarbon receptor (AhR) signaling pathway (AID 743085).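 Also: HG2L7.5c1 human HepG2 liver cells with stably integrated DRE-driven firefly reporter; series mostly up to about 70 µM; nearly all actives have a fitted effect of over 15% in size.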 Summed up:
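A multiplexed format paired cell viability (CellTiter-Fluor fluorescence) with AhR-dependent luciferase output (ONE-Glo luminescence) in the same wells of HepG2 DRE-luc cells after 24 h compound exposure at 37C.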

A short description of assay [8]: qHTS assay to identify small molecule that activate the aryl hydrocarbon receptor (AhR) signaling pathway - cell viability counter screen (AID 743086).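 Also: HepG2 liver cells carrying the AhR DRE luciferase reporter; series mostly up to about 70 µM; nearly all actives have a fitted effect of over 45% in size.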 In short, it runs like this: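 HepG2-AhR-luc (HG2L7.5c1) cells, 4000/well, were preincubated 5 h at 37C, exposed to compound in qHTS format for 24 hr at 37C, then given CellTiter-Fluor for 30 min; viability was read as fluorescence in the reporter wells.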

Assay [9] is described as follows: qHTS assay for small molecule agonists of the antioxidant response element (ARE) signaling pathway (AID 743202; active = well fitted activation curve with a large enough effect in the signal ratio in the repeat runs, not every such curve was filed as active; the % refers to the signal ratio). Summed up: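 Steps: seed ARE-bla HepG2 cells (2,000/well); incubate 5 h at 37 C; add compounds by pin tool; incubate 16 h at 37 C; add FRET substrate; read fluorescence after 2 h at RT.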
The nature of assay [10]: qHTS assay for small molecule agonists of the antioxidant response element (ARE) signaling pathway - cell viability counter screen (AID 743203; calls by dose curve; also: nearly all actives have a fitted effect of over 55% in size). Summed up: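 Luminescence read-out (CellTiter-Glo, 30 min at room temperature) measured cell viability in the same wells as the ARE beta-lactamase reporter. HepG2 ARE-bla cells were treated with compounds for 16 hrs at 37C/5% CO2.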

The nature of assay [11]: qHTS assay for small molecule activators of the heat shock response signaling pathway - cell viability counter screen (AID 743209). Also: nearly all actives have a fitted effect of over 50% in size. Also: potency is read from the fitted curve at half-maximal effect. Summed up: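 HSE-bla HeLa; 1500 cells/well; overnight 37 C, 5% CO2; compound 5 h 37 C; LiveBLAzer B/G substrate 2.5 h RT; CellTiter-Glo 30 min RT; luminescence.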
Assay [12] can be described thus: qHTS assay for small molecule activators of the heat shock response signaling pathway (AID 743210; active = well fitted activation curve with a large enough effect in the signal ratio in the repeat runs, with a control signal flat, not every such curve was filed as active; the % refers to the signal ratio;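 also: HeLa cells with beta-lactamase reporter driven by heat shock elements; series mostly up to about 63 µM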). Summed up: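 Activation of heat shock element-controlled beta-lactamase expression is measured in HeLa cells by LiveBLAzer FRET fluorescence, with compound exposure lasting 5 h at 37 C and substrate loading 2.5 h at room temperature.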
Assay [13] is described as follows: qHTS assay to identify small molecule antagonists of the peroxisome proliferator-activated receptor gamma (PPARg) signaling pathway - cell viability counter screen (AID 743194). Also: nearly all actives have a fitted effect of over 55% in size. Also: potency is read from the fitted curve at half-maximal effect. In short, it runs like this: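 PPARg-UAS-bla HEK293H cells were plated, rested 5 h at 37 C, then treated with compounds plus rosiglitazone (50 nM final) for 17 h at 37 C; viability was then read by CellTiter-Glo luminescence after 30 min at room temperature.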

Assay [14] concerns the target Peroxisome proliferator-activated receptor gamma (Homo sapiens) (UniProt P37231). Kind of assay: qHTS assay to identify small molecule agonists of the peroxisome proliferator-activated receptor gamma (PPARg) signaling pathway (AID 743094; active = well fitted activation curve with a large enough effect in the signal ratio in the repeat runs, not every such curve was filed as active; the % refers to the signal ratio). In short, it runs like this: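 HEK293H PPARg-bla cells, 5 h settle at 37C/5% CO2; compound (DMSO) 17 h, 37C; B/G FRET substrate 1 h RT; fluorescence intensity read-out. qHTS format.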

In assay [15] the target is Estrogen receptor (Homo sapiens) (UniProt P03372). Kind of assay: qHTS assay to identify small molecule antagonists of the estrogen receptor alpha (ER-alpha) signaling pathway (AID 743069; active = well fitted curve in the direction sought with a large enough effect in the signal ratio in the repeat runs, not every such curve was filed as active; the % refers to the signal ratio). Summed up:
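Screening used a UAS-driven beta-lactamase reporter integrated into HEK293 cells expressing ER-alpha, stimulated with 17beta-estradiol alongside test compounds over 18 hr at 37C; signal came from LiveBLAzer B/G FRET fluorescence.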

Assay [16] has the same target. The assay can be described thus: qHTS assay to identify small molecule agonists of the estrogen receptor alpha (ER-alpha) signaling pathway (AID 743075; calls by dose curve).
The target is the same in assay [17]. The assay can be described thus: qHTS assay to identify small molecule agonists of the estrogen receptor alpha (ER-alpha) signaling pathway using the BG1 cell line (AID 743079). Also: nearly all actives have a fitted effect of over 20% in size.
Assay [18] in a line: qHTS assay to identify small molecule antagonists of the estrogen receptor alpha (ER-alpha) signaling pathway using the BG1 cell line (AID 743080; calls by dose curve;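 also: BG1 cells stimulated with 17beta-estradiol alongside compound; series mostly up to about 70 µM; nearly all actives have a fitted effect of over 25% in size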). In short, it runs like this:
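Readout is ONE-Glo luminescence, taken 30 min at room temperature after reagent addition, preceded by a CellTiter-Fluor viability read; BG1-Luc-4E2 cells had received compound and 17beta-estradiol for 21.5 h at 37 C.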

Inconclusive results are not listed. Calls of active or inactive are those of the source. Unless noted, calls follow the shape of the dose curve; as a rule, active = well fitted curve in the direction sought with a large enough effect in the repeat runs; inconclusive = weak or mixed curves; inactive = no such curve, though single readings can be large; an effect the other way counts as inactive or inconclusive.

Sequence of Aromatase (Homo sapiens) (P11511 whole entry, looked up): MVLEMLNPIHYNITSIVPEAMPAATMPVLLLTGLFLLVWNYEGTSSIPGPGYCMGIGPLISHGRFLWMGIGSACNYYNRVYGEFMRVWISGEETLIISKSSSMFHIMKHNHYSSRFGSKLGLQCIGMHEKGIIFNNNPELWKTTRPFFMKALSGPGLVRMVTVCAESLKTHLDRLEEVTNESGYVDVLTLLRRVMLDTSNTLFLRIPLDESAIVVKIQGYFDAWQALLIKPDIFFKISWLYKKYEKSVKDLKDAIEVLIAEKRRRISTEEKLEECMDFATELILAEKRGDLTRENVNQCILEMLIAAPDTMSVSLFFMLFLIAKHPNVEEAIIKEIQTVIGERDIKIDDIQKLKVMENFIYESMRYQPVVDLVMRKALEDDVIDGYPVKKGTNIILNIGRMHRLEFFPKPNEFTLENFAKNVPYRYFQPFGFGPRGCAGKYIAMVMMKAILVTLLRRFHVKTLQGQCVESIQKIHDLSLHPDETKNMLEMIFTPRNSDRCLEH
Sequence of Estrogen receptor (Homo sapiens) (P03372 whole entry, looked up): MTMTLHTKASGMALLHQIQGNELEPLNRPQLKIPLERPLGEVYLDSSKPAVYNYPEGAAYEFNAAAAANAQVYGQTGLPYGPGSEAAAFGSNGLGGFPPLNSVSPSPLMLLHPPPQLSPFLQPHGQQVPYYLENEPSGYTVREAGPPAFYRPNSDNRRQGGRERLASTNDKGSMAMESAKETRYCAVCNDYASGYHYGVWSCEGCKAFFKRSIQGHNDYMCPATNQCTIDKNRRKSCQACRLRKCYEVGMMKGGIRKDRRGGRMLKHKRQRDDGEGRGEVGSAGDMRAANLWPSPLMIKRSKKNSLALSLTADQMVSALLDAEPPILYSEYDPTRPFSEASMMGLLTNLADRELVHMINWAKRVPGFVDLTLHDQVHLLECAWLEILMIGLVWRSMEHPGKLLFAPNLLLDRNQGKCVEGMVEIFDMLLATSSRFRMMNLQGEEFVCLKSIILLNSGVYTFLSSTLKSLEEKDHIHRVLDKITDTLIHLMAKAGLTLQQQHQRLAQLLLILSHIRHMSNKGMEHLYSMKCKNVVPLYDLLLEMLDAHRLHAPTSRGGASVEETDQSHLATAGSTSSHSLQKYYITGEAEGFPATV
Sequence of Peroxisome proliferator-activated receptor gamma (Homo sapiens) (P37231 whole entry, looked up): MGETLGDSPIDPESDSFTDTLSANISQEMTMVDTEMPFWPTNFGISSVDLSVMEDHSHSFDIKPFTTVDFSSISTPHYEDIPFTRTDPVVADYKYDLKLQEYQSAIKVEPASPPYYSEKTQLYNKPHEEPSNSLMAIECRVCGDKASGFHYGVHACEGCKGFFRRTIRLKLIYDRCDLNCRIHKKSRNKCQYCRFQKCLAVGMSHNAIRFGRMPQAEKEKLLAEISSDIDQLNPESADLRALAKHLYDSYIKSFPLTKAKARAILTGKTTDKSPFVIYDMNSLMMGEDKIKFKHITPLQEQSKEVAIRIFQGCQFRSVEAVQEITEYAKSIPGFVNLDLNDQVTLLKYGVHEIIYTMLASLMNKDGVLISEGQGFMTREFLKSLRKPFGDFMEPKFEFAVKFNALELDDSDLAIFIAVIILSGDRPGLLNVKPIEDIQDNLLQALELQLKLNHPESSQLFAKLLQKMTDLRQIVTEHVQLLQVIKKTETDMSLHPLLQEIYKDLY
Sequence of Aryl hydrocarbon receptor (Homo sapiens) (P35869 whole entry, looked up): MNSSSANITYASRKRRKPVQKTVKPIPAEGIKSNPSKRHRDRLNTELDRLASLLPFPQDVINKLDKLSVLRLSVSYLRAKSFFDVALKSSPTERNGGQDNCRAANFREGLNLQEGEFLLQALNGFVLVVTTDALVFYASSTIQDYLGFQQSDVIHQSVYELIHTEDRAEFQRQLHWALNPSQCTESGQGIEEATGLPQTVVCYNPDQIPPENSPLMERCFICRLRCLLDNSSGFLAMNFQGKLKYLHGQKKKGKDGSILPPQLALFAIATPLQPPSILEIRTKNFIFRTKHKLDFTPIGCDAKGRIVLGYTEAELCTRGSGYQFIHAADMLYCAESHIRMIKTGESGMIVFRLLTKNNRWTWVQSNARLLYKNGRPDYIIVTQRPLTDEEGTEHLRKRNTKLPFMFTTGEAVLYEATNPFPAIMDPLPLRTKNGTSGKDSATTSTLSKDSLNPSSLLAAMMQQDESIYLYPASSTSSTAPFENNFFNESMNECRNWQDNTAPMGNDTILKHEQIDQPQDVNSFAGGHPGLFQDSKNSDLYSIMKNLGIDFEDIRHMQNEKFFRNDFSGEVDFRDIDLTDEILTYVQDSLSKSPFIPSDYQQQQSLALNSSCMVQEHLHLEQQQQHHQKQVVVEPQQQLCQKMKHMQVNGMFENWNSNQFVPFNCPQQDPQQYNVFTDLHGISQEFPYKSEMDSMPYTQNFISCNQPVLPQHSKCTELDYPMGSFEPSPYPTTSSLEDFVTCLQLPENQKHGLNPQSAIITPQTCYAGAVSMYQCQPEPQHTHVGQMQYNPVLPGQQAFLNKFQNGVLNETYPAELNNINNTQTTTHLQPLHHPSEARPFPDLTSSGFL

`O=C1OC[C@H](Cc2cccc(O)c2)[C@H]1Cc1cccc(O)c1`: the Potency entry (in [1]; in assay [2]; in [3]; in assay [4]; in assay [5]; in the assay with Aromatase (Homo sapiens)) was “inactive” throughout. Moreover, the Potency entry in assay [6], in assay [7], in [8], in [9], in assay [10] and in assay [11] was “inactive” throughout. Further, the Potency result in [12] was “inactive”.

On to `CCCCOC(=O)CCCCC(=O)OCCCC`, for which the Potency entry in [1], in assay [2], in assay [3], in assay [4], in assay [5] and in [6] was “inactive” throughout. Besides, the Potency entry in assay [7], in assay [8], in [13], in [9], in assay [10] and in assay [11] was “inactive” in each case. The Potency entry in [12] is “inactive”.

Regarding `CCCCCCC(CO)CCCC` (stereo unspecified), the Potency result (in [1]; in [2]; in assay [3]; in assay [4]; in assay [5]; with Aromatase (Homo sapiens)) was “inactive” throughout. Moreover, the Potency entry in [6], in [7], in [8], in assay [9] and in assay [11] was “inactive” throughout. Further, the compound was classed as inactive in assay [14].

Consider `CSSc1ccoc1C`, for which the Potency result (in assay [1]; in [2]; in assay [3]; in assay [4]; in assay [5]; with Aromatase (Homo sapiens)) was “inactive” throughout. The Potency entry in assay [6], in assay [7], in [8], in assay [13], in [9] and in assay [10] was “inactive” throughout. Further, the Potency entry in assay [11] is “inactive”.

In the case of `CCC1CCC(CCC(=O)O)C1` (stereo unspecified), the Potency entry (in assay [1]; in assay [2]; in [3]; in [4]; in assay [5]; with Aromatase (Homo sapiens)) was “inactive” throughout. Further, the Potency result in assay [6], in assay [8], in assay [13], in assay [10] and in [11] was “inactive” each time.

For the compound `CC(C(=O)O)c1ccc(C(=O)c2cccs2)cc1` (stereo unspecified), the Potency entry (in assay [1]; in assay [2]; in [3]; in assay [4]; in assay [5]; in the assay with Aromatase (Homo sapiens)) was “inactive” in each case. Also, the Potency entry in assay [6], in assay [7], in assay [8], in [13], in assay [9] and in assay [10] was “inactive” in each case. The Potency entry in assay [11] and in assay [12] was “inactive” each time.

Regarding `Cc1cccc(C)c1NC(=O)c1cc(S(N)(=O)=O)c(Cl)cc1O`, the Potency result (in assay [1]; in assay [2]; in assay [3]; in assay [5]; with Aromatase (Homo sapiens); in assay [6]) was “inactive” each time. Also, the Potency entry in assay [7], in [8], in [13], in [9], in assay [10] and in assay [11] was “inactive” in each case. Also, the Potency entry in assay [12] is “inactive”. In addition, the call in assay [14] was inactive.

`CCC(=O)OCc1ccc(OC)cc1`: the Potency result in [1], in assay [2], in assay [3], in assay [4], in assay [5] and in assay [8] was “inactive” in each case. For the same compound, the Potency result in [13], in [10] and in assay [11] was “inactive” each time.

On to `CCCCCC`, for which the Potency entry (in assay [1]; in assay [2]; in [3]; in assay [4]; in [5]; with Aromatase (Homo sapiens)) was “inactive” throughout. Also, the Potency result in [6], in assay [7], in [8], in assay [13], in assay [9] and in assay [10] was “inactive” in each case. For the same compound, in assay [11], the Potency entry is “inactive”.

As to `O=C(O)CCC(=O)OC[C@@H](NC(=O)C(Cl)Cl)[C@H](O)c1ccc([N+](=O)[O-])cc1`, the Potency result (in assay [1]; in assay [2]; in assay [3]; in assay [4]; in assay [5]; in the assay with Aromatase (Homo sapiens)) was “inactive” each time. Also, the Potency entry in [6], in assay [7], in assay [8], in assay [13], in assay [10] and in [11] was “inactive” in each case. Moreover, the outcome in assay [14] was inactive.

As to `NC(=O)c1ccccc1[N+](=O)[O-]`, the Potency result in assay [2], in assay [3], in [15], in assay [4], in assay [16] and in assay [17] was “inactive” in each case. Moreover, the Potency entry (in assay [18]; in [5]; with Aromatase (Homo sapiens); in assay [6]; in assay [7]; in [8]) was “inactive” in each case. Further, the Potency result in assay [13], in [10] and in [11] was “inactive” in each case. The compound was classed as inactive in assay [14].

On to `CC(=O)OC(C)C[N+](C)(C)C` (stereo unspecified), for which the Potency result in assay [1], in [15], in assay [4], in assay [16], in assay [17] and in assay [18] was “inactive” in each case. For the same compound, the Potency result (in assay [5]; in the assay with Aromatase (Homo sapiens); in assay [6]; in [7]; in assay [8]; in [13]) was “inactive” throughout. For the same compound, the Potency result in assay [9], in assay [10] and in [11] was “inactive” each time.

Take `CC(=O)c1ccc[nH]1`: the Potency entry in assay [2], in assay [3], in assay [15], in assay [4], in assay [16] and in assay [17] was “inactive” throughout. The Potency entry (in assay [18]; in [5]; with Aromatase (Homo sapiens); in assay [6]; in assay [7]; in assay [8]) was “inactive” each time. The Potency entry in assay [13], in [9], in assay [10], in [11] and in assay [12] was “inactive” in each case. Also, the outcome in assay [14] was inactive.

For `COc1ccc(-c2cc(C(F)F)nn2-c2ccc(S(N)(=O)=O)cc2)cc1F`, the Potency result in assay [2], in [3], in assay [15], in assay [4], in assay [16] and in assay [17] was “inactive” each time. Also, the Potency result (in assay [18]; in [5]; with Aromatase (Homo sapiens); in assay [6]; in [7]; in assay [8]) was “inactive” throughout. The Potency entry in assay [13], in assay [10], in assay [11] and in assay [12] was “inactive” throughout. Also, in [14], the compound was called inactive.

In the case of `CO[C@@H]1[C@@H](OC)[C@H](C)[C@@](O)(CC(=O)O)O[C@H]1[C@H](C)[C@H]1O[C@@]2(CC[C@@](C)([C@H]3CC[C@@](C)([C@@H]4O[C@@H]([C@H]5O[C@](C)(O)[C@H](C)C[C@@H]5C)C[C@@H]4OC4C[C@H](OC)[C@@H](OC)[C@H](C)O4)O3)O2)C[C@H](O)[C@H]1C` (stereo partly specified), the Potency in [1] is 0.422 µM (active); in assay [2], 0.335 µM (active); in assay [5] it was 2.98 µM (active); in [13], 8.41 µM (active); in assay [11], 11.9 µM (active). In addition, the Potency entry (in assay [16]; with Aromatase (Homo sapiens); in [7]; in [12]) was “inactive” each time. Also, the call in assay [14] was inactive.

For the origin of these results see PubChem BioAssay (Tox21).
